# Assay results reported in the supplement of paper PMC8728848.
# The sample as a whole holds a higher share of the strongest signals than the screen did.
# B1: OGAN (protein)
# chain: MVQKESQATLEERESELSSNPAASAGASLEPPAAPAPGEDNPAGAGGAAVAGAAGGARRFLCGVVEGFYGRPWVMEQRKELFRRLQKWELNTYLYAPKDDYKHRMFWREMYSVEEAEQLMTLISAAREYEIEFIYAISPGLDITFSNPKEVSTLKRKLDQVSQFGCRSFALLFNDIDHNMCAADKEVFSSFAHAQVSITNEIYQYLGEPETFLFCPTEYCGTFCYPNVSQSPYLRTVGEKLLPGIEVLWTGPKVVSKEIPVESIEEVSKIIKRAPVIWDNIHANDYDQKRLFLGPYKGRSTELIPRLKGVLTNPNCEFEANYVAIHTLATWYKSNMNGVRKDVVMTDSEDSTVSIQIKLENEGSDEDIETDVLYSPQMALKLALTEWLQEFGVPHQY
# What was measured:
# Experiment in all cases: glycan array binding signal (z-score within array); higher = stronger binding
# Details in all cases: glycan notation: IUPAC condensed, linker removed
# Gal3S6S(b1-4)GlcNAc = biological target: Gal3S6S(b1-4)GlcNAc
# Procedure, shortened: (§1)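 Glycan array binding is given as a within-array Z-score, which can be read as non-binding when negative. The arrays, 3228 of them, came from the Consortium for Functional Glycomics database and were retained only where the protein sequence was available. Z-scores were averaged across arrays of the same protein sequence at different concentrations or buffers and across linkers.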
# [1] = biological target: Glc(a1-4)Glc(a1-4)Glc(a1-4)Glc
# Procedure, shortened: as §1
# [2] = biological target: GlcA3S(b1-3)Gal(b1-4)GlcNAc(b1-2)Man
# Procedure, shortened: as §1
# [3] = biological target: GlcNAc(a1-3)Gal(b1-4)GlcNAc
# Procedure, shortened: as §1
# [4] = biological target: GlcNAc(a1-4)Gal(b1-4)GlcNAc(b1-3)Gal(b1-4)GlcNAc(b1-3)Gal(b1-4)GlcNAc
# Procedure, shortened: as §1
# [5] = biological target: GlcNAc(a1-4)Gal(b1-4)GlcNAc(b1-3)Gal(b1-4)[Fuc(a1-3)]GlcNAc(b1-3)Gal(b1-4)[Fuc(a1-3)]GlcNAc
# Procedure, shortened: as §1
# [6] = biological target: GlcNAc(b1-2)Man(a1-3)[GlcNAc(b1-4)][GlcNAc(b1-2)Man(a1-6)]Man(b1-4)GlcNAc(b1-4)[Fuc(a1-6)]GlcNAc
# Procedure, shortened: as §1
# [7] = biological target: GlcNAc(b1-3)Gal(b1-3)GalNAc
# Procedure, shortened: as §1
# [8] = biological target: GlcNAc(b1-3)Gal(b1-4)GlcNAc
# Procedure, shortened: as §1
# [9] = biological target: GlcNAc(b1-3)Gal(b1-4)GlcNAc(b1-2)Man(a1-3)[GlcNAc(b1-3)Gal(b1-4)GlcNAc(b1-2)Man(a1-6)]Man(b1-4)GlcNAc(b1-4)GlcNAc
# Procedure, shortened: as §1
# [10] = biological target: GlcNAc(b1-3)Gal(b1-4)GlcNAc(b1-3)Gal(b1-4)GlcNAc
# Procedure, shortened: as §1
# [11] = biological target: GlcNAc(b1-3)Gal(b1-4)GlcNAc(b1-3)Gal(b1-4)GlcNAc(b1-3)Gal(b1-4)GlcNAc(b1-3)Gal(b1-4)GlcNAc(b1-2)[GlcNAc(b1-3)Gal(b1-4)GlcNAc(b1-3)Gal(b1-4)GlcNAc(b1-3)Gal(b1-4)GlcNAc(b1-3)Gal(b1-4)GlcNAc(b1-6)]Man(a1-6)[GlcNAc(b1-3)Gal(b1-4)GlcNAc(b1-3)Gal(b1-4)GlcNAc(b1-3)Gal(b1-4)GlcNAc(b1-3)Gal(b1-4)GlcNAc(b1-2)Man(a1-3)]Man(b1-4)GlcNAc(b1-4)[Fuc(a1-6)]GlcNAc
# Procedure, shortened: as §1
# [12] = biological target: GlcNAc(b1-3)Gal(b1-4)GlcNAc(b1-6)[GlcNAc(b1-3)Gal(b1-3)]GalNAc
# Procedure, shortened: as §1
# [13] = biological target: GlcNAc(b1-3)[GlcNAc(b1-4)][GlcNAc(b1-6)]GlcNAc
# Procedure, shortened: as §1
# Kdn(a2-3)Gal(b1-4)Glc = biological target: Kdn(a2-3)Gal(b1-4)Glc
# Procedure, shortened: as §1
# Man(a1-2)Man(a1-3)Man = biological target: Man(a1-2)Man(a1-3)Man
# Procedure, shortened: as §1
# [14] = biological target: Man(a1-2)Man(a1-3)[Man(a1-2)Man(a1-6)]Man(a1-6)[Man(a1-2)Man(a1-2)Man(a1-3)]Man(b1-4)GlcNAc(b1-4)GlcNAc
# Procedure, shortened: as §1
# MurNAc(b1-4)GlcNAc = biological target: MurNAc(b1-4)GlcNAc
# Procedure, shortened: as §1
# [15] = biological target: Neu5Ac(a2-3)Gal(b1-3)GalNAc(b1-3)Gal(a1-4)Gal(b1-4)Glc
# Procedure, shortened: as §1
# [16] = biological target: Neu5Ac(a2-3)Gal(b1-3)GalNAc(b1-4)[Neu5Ac(a2-8)Neu5Ac(a2-3)]Gal(b1-4)Glc
# Procedure, shortened: as §1
# [17] = biological target: Neu5Ac(a2-3)Gal(b1-4)GlcNAc(b1-2)Man(a1-3)[Neu5Ac(a2-6)Gal(b1-4)GlcNAc(b1-2)Man(a1-6)]Man(b1-4)GlcNAc(b1-4)GlcNAc
# Procedure, shortened: as §1
# [18] = biological target: Neu5Ac(a2-3)Gal(b1-4)GlcNAc(b1-3)GalNAc
# Procedure, shortened: as §1
# [19] = biological target: Neu5Ac(a2-3)Gal(b1-4)[Fuc(a1-3)]GlcNAc(b1-3)Gal
# Procedure, shortened: as §1
# [20] = biological target: Neu5Ac(a2-6)Gal(b1-4)GlcNAc(b1-2)Man(a1-3)[Gal(b1-4)GlcNAc(b1-2)Man(a1-6)]Man(b1-4)GlcNAc(b1-4)GlcNAc
# Procedure, shortened: as §1
# [21] = biological target: Neu5Ac(a2-6)Gal(b1-4)GlcNAc(b1-2)Man(a1-3)[GlcNAc(b1-4)][Neu5Ac(a2-6)Gal(b1-4)GlcNAc(b1-2)Man(a1-6)]Man(b1-4)GlcNAc(b1-4)GlcNAc
# Procedure, shortened: as §1
# [22] = biological target: Neu5Ac(a2-6)Gal(b1-4)GlcNAc(b1-3)Gal(b1-4)GlcNAc(b1-3)Gal(b1-4)GlcNAc(b1-2)Man(a1-3)[Neu5Ac(a2-6)Gal(b1-4)GlcNAc(b1-3)Gal(b1-4)GlcNAc(b1-3)Gal(b1-4)GlcNAc(b1-2)Man(a1-6)]GalNAc
# Procedure, shortened: as §1
# [23] = biological target: Neu5Ac(a2-6)Gal(b1-4)GlcNAc6S
# Procedure, shortened: as §1
# [24] = biological target: Neu5Ac(a2-8)Neu5Ac(a2-3)[Gal(b1-3)GalNAc(b1-4)]Gal(b1-4)Glc
# Procedure, shortened: as §1
# [25] = biological target: Neu5Gc(a2-6)Gal(b1-4)GlcNAc
# Procedure, shortened: as §1
# [26] = biological target: Neu5Gc(b2-6)Gal(b1-4)GlcNAc
# Procedure, shortened: as §1
binder,measurement,setting,value
B1,glycan array binding signal (z-score),Gal3S6S(b1-4)GlcNAc,-0.035
same,glycan array binding signal (z-score),[1],0.06
same,glycan array binding signal (z-score),[2],-0.022
same,glycan array binding signal (z-score),[3],-0.068
same,glycan array binding signal (z-score),[4],-0.058
same,glycan array binding signal (z-score),[5],-0.057
same,glycan array binding signal (z-score),[6],-0.074
same,glycan array binding signal (z-score),[7],-0.035
same,glycan array binding signal (z-score),[8],-0.063
same,glycan array binding signal (z-score),[9],-0.058
same,glycan array binding signal (z-score),[10],-0.055
same,glycan array binding signal (z-score),[11],0.044
same,glycan array binding signal (z-score),[12],-0.052
same,glycan array binding signal (z-score),[13],-0.047
same,glycan array binding signal (z-score),Kdn(a2-3)Gal(b1-4)Glc,-0.059
same,glycan array binding signal (z-score),Man(a1-2)Man(a1-3)Man,-0.01
same,glycan array binding signal (z-score),[14],-0.036
same,glycan array binding signal (z-score),MurNAc(b1-4)GlcNAc,-0.024
same,glycan array binding signal (z-score),[15],-0.065
same,glycan array binding signal (z-score),[16],-0.051
same,glycan array binding signal (z-score),[17],-0.048
same,glycan array binding signal (z-score),[18],-0.082
same,glycan array binding signal (z-score),[19],-0.094
same,glycan array binding signal (z-score),[20],-0.055
same,glycan array binding signal (z-score),[21],-0.034
same,glycan array binding signal (z-score),[22],0.039
same,glycan array binding signal (z-score),[23],-0.052
same,glycan array binding signal (z-score),[24],-0.052
same,glycan array binding signal (z-score),[25],-0.071
same,glycan array binding signal (z-score),[26],-0.021
